For assay [1], the target named is Catechol O-methyltransferase (Homo sapiens) (UniProt P21964). The experiment in a line: Confirmatory Screen for Target Class Profiling of Small Molecule Inhibitors of Methyltransferases (AID 1745852; calls by dose curve; note: potency is the fitted concentration of half-maximal effect; for activity change, negative = inhibition: % is set by controls: 0 for no effect and ±100 for the full control effect). As to conditions: MTase-Glo luminescence, SAH detection, recombinant enzyme; measured here: COMT max response; stronger effect = lower value.
Sequence of Catechol O-methyltransferase (Homo sapiens) (P21964 whole entry, looked up): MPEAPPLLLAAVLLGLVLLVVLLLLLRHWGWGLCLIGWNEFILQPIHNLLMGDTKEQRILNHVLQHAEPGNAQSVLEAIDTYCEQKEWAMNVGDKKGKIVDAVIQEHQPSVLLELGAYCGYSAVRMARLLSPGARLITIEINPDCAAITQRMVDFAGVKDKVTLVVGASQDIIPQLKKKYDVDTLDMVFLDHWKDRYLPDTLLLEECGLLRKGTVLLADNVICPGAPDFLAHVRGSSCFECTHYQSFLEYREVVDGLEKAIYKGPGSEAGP
Assay [2] deals with Guanidinoacetate N-methyltransferase (Homo sapiens) (UniProt Q14353). Described as above. Particulars: MTase-Glo luminescence, SAH detection, recombinant enzyme; activity change, negative = inhibition: at 57.3 µM (top of the series) unless noted.
The target in assay [3] is Nicotinamide N-methyltransferase (Homo sapiens) (UniProt P40261). The description is as above. Particulars: MTase-Glo luminescence, SAH detection, recombinant enzyme; measured here: NNMT max response; stronger effect = lower value.
Sequence of Nicotinamide N-methyltransferase (Homo sapiens) (P40261 whole entry, looked up): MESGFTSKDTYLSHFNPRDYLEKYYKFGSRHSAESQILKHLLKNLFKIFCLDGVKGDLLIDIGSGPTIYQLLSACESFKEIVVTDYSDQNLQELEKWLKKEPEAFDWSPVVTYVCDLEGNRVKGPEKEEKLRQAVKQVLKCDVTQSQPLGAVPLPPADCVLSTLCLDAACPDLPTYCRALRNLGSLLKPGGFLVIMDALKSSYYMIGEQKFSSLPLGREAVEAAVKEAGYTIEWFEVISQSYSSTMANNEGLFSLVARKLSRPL
The target of assay [4] is Phenylethanolamine N-methyltransferase (Homo sapiens) (UniProt P11086). The description is as above. As to conditions: MTase-Glo luminescence, SAH detection, recombinant enzyme; measured here: PNMT max response; stronger effect = lower value.
Sequence of Phenylethanolamine N-methyltransferase (Homo sapiens) (P11086 whole entry, looked up): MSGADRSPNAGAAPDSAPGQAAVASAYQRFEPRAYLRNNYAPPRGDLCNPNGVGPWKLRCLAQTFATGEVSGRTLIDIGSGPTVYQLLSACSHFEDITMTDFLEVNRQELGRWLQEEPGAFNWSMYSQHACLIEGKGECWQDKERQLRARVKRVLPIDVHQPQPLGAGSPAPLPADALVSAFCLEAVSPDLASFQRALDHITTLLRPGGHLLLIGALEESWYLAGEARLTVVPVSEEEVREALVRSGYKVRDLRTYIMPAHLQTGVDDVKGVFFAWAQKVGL
The target of assay [5] is Glutathione peroxidase 1 (Homo sapiens) (UniProt P07203). The experiment in a line: Primary qHTS Assay for Inhibitors of Recombinant Selenoprotein Glutathione Peroxidase 1 (GPX1) (AID 1845191). Note: nearly all actives have a fitted effect of over 65% in size. Note: potency is the fitted concentration of half-maximal effect. As to conditions: recombinant GPX1, GR-coupled NADPH fluorescence, 15 min; series mostly up to 48.8 µM. A digest of the protocol:
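NADPH consumption tracked by fluorescence at 340/450 nm between t=0 and t=15 min, room temperature. Final mix: 10 nM GPX1, 100 nM glutathione reductase, 1 mM GSH, 0.5 mM NADPH, 0.5 mM cumene hydroperoxide, 0.01% BSA; 30 min compound–enzyme preincubation.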

Assay [6] concerns the target Phospholipid hydroperoxide glutathione peroxidase GPX4 (Homo sapiens) (UniProt P36969). The experiment in a line: Primary qHTS Assay for Inhibitors of Recombinant Selenoprotein Glutathione Peroxidase 4 (GPX4) (AID 1845192). For activity change, negative = inhibition: % is set by controls: 0 for no effect and ±100 for the full control effect. Note: nearly all actives have a fitted effect of over 65% in size. Particulars: recombinant GPX4, GR-coupled NADPH fluorescence, 15 min; series mostly up to 50 µM. A digest of the protocol:
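NADPH consumption followed by fluorescence at 340/450 nm, t=0 and after 15 min at room temperature. Reaction started with cumene hydroperoxide (0.5 mM final) after 30 min compound–GPX4 preincubation; final 200 nM GPX4, 100 nM GR, 1 mM GSH, 0.5 mM NADPH.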

For assay [7], the target named is Luciferin 4-monooxygenase (Photinus pyralis) (UniProt P08659). The experiment in a line: Primary firefly luciferase (FLuc) qHTS assay for identification of artifact compounds. (AID 1845220).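 For activity change, negative = inhibition: plate controls were DMSO vehicle for no effect and no enzyme for full effect.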 Note: nearly all actives have a fitted effect of over 60% in size. Particulars: purified firefly luciferase, luminescence, 5 min; series mostly up to 54.1 µM. In short, it runs like this: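 Cell-free, 1536-well qHTS. Buffer pH 7.6 with 0.01% Tween-20 and 0.05% BSA; 10 uM D-luciferin, 10 uM ATP; 10 nM P. pyralis luciferase; luminescence after 5 min.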

The nature of assay [8]: Primary fluorescence-based thiol-reactive (MSTI) qHTS assay for identification of artifact compounds. (AID 1845221). Note: nearly all actives have a fitted effect of over 65% in size. Note: potency is the fitted concentration of half-maximal effect. As to conditions: MSTI thiol-reactivity probe, 1 h; series mostly up to 53.8 µM. A digest of the protocol: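 qHTS titration of compound; 4 uM MSTI, PBS pH 7.4, 2% DMSO; 1 h RT, dark; fluorescence 525/598 nm; normalized to Acetyl-MSTI and MSTI; 4-parameter Hill fit.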

Assay [9] concerns Nanoluciferase (engineered Oplophorus gracilirostris luciferase). The experiment in a line: Primary Nanoluciferase (NLuc) qHTS assay for identification of artifact compounds. (AID 1845222).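 Note: 0% = DMSO and -100% = no enzyme.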 As to conditions: NLuc-conditioned medium, Nano-Glo luminescence, 5 min; series mostly up to 54.1 µM. A digest of the protocol:
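Compounds are pinned into diluted (1:55) conditioned medium of NLuc-expressing S16 cells and held 15 min at room temperature protected from light. Nano-Glo substrate follows, and luminescence is read 5 min later.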

Assay [10] can be described thus: Quantitative High-Throughput drug screen in 47 multiple myeloma cell lines against the NCATS MIPE library collection: FR4_PLB cell viability assay (AID 1918924; note: potency is the fitted concentration of half-maximal effect; nearly all actives have a fitted effect of over 35% in size). Particulars: FR4_PLB myeloma cells viability, CellTiter-Glo ATP, 48 h; series mostly up to 45.8 µM. A digest of the protocol: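 Myeloma cells (500 per well) were exposed to MIPE 4.0 compounds by pin transfer and incubated 48 hours at 37C, 5% CO2. Viability was read as ATP by CellTiter-Glo luminescence, normalised to DMSO (100%) and media-only (0%) wells.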

Assay [11] in a line: Primary redox qHTS assay for identification of artifact compounds. (AID 1845223). Note: potency is the fitted concentration of half-maximal effect. Particulars: Amplex Red/HRP redox cycling with DTT, fluorescence; series mostly up to 53.8 µM. In short, it runs like this:
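Redox-cycling detection via DTT (250 uM final) oxidation coupled to Amplex Red (25 uM)/HRP (250 mU/mL) in HBSS. 15 min preincubation plus 30 min after DTT, room temperature. Ex/Em 525/598 nm; 4-parameter Hill fit against DMSO and 10 uM DA3003.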

Assay [12] addresses Rap guanine nucleotide exchange factor 3 (Homo sapiens) (UniProt O95398). The assay is described as follows: Confirmatory qHTS for antagonist of cAMP-regulated guanine nucleotide exchange factor 3 (EPAC1) (AID 1645880). Note: potency is the fitted concentration of half-maximal effect; nearly all actives have a fitted effect of over 55% in size. As to conditions: EPAC1 Rap1B-BODIPY-GDP exchange, fluorescence. A digest of the protocol:
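Released BODIPY-GDP fluoresces less than Rap1-bound BODIPY-GDP; the signal is followed at 480/540 nm at 5-min intervals over 30 min, after 5 min at room temperature. Reactions contain 100 nM EPAC1, 250 nM RAP1B-BODIPY-GDP and 50 uM GDP; results are normalized to ATA and DMSO.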

The target is the same in assay [13]. The experiment in a line: Confirmatory qHTS for agonist of cAMP-regulated guanine nucleotide exchange factor 3 (EPAC1) (AID 1645881).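 Note: EPAC1 catalysed release of BODIPY-GDP from Rap1B seen as fluorescence loss; nearly all actives have a fitted effect of over 75% in size.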 Particulars: EPAC1 Rap1B BODIPY-GDP exchange fluorescence, 100% = cAMP control response; series mostly up to 154 µM.
For assay [14], the target named is Rap guanine nucleotide exchange factor 4 (Homo sapiens) (UniProt Q8WZA2). The assay is described as follows: Confirmatory qHTS for agonist of cAMP-regulated guanine nucleotide exchange factor 4 (EPAC2) (AID 1645884). Note: % is set by controls: 0 for no effect and ±100 for the full control effect; nearly all actives have a fitted effect of over 65% in size. As to conditions: EPAC2 GEF activity, Rap1B-BODIPY-GDP fluorescence, percent relative to cAMP agonist control; series mostly up to 154 µM.
Sequence of Rap guanine nucleotide exchange factor 4 (Homo sapiens) (Q8WZA2 whole entry, looked up): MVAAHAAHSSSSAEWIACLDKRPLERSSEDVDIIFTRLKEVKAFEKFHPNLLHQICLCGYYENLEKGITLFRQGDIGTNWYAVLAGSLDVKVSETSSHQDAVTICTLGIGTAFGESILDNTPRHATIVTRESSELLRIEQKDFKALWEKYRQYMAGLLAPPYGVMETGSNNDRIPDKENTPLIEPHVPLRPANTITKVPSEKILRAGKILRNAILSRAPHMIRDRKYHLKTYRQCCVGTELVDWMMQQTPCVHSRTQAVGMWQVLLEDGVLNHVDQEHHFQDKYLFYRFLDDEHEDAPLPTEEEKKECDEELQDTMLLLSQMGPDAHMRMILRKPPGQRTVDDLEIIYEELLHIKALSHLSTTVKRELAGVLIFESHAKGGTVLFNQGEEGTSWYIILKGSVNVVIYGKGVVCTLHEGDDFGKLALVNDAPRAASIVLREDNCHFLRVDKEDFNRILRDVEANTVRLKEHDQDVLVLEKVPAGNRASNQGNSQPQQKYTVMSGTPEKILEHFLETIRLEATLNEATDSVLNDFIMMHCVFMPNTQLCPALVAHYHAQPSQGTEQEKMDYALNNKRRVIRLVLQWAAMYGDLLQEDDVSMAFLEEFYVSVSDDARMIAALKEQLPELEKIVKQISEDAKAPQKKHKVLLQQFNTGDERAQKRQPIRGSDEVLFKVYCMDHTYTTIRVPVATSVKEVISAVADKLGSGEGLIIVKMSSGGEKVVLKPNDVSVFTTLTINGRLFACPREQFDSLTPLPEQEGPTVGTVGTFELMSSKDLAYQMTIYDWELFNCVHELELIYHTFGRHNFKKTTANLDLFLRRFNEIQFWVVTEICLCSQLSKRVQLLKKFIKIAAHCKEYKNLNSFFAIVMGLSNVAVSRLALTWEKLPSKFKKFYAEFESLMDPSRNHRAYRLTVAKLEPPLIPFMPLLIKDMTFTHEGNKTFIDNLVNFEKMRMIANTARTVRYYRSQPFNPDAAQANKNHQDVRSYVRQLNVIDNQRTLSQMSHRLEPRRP
Assay [15] has the same target. The assay is described as follows: Confirmatory qHTS for antagonist of cAMP-regulated guanine nucleotide exchange factor 4 (EPAC2) (AID 1645885). Note: potency is the fitted concentration of half-maximal effect; nearly all actives have a fitted effect of over 25% in size. Particulars: EPAC2 Rap1B-BODIPY-GDP exchange fluorescence, biochemical.
Assay [16] addresses Rap guanine nucleotide exchange factor 3 (Homo sapiens) (UniProt O95398). The assay is described as follows: Counterscreen qHTS for antagonist of cAMP-regulated guanine nucleotide exchange factor 3 (EPAC1) (AID 1645888). Note: % of control where 0% means no effect. Particulars: Rap1B-BODIPY-GDP nucleotide exchange, fluorescence; series mostly up to 154 µM. A digest of the protocol: (§1)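 Rap1B-BODIPY-GDP 250 nM + GDP 50 uM; cpds 7-pt, final 9.74 nM–152 uM (activator mode) or from 7.32 nM upwards (inhibitor mode); RT; FI 480/540 nm at 5 and 30 min, then ± cAMP, reread.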

For assay [17] the target is unchanged. The assay is described as follows: Counterscreen qHTS for agonist of cAMP-regulated guanine nucleotide exchange factor 3 (EPAC1) (AID 1645889). Note: % of control where 0% means no effect; nearly all actives have a fitted effect of over 40% in size. As to conditions: EPAC1 Rap1B-BODIPY-GDP exchange, fluorescence; series mostly up to 154 µM. In short, it runs like this: as §1
The nature of assay [18]: NCATS anti-infectives library activity on HEK293 viability as a counter-qHTS vs the C. elegans viability qHTS (AID 1745854).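 Note: HEK293 cells exposed to compounds for 24 hr before the viability read; % is set by controls: 0 for no effect and ±100 for the full control effect.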 As to conditions: HEK293 viability counter-screen; series mostly up to 41.8 µM. In short, it runs like this:
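Counter-screen for cytotoxicity: HEK293, 24 hr, 37C, compounds up to 41.7 uM final (a dilution series, 1:5). Readout CellTiter-Glo luminescence, 10 min RT. Digitonin control, 83.3 uM final.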

A short description of assay [19]: NCATS anti-infectives library activity on the primary C. elegans qHTS viability assay (AID 1745855; calls by dose curve). Particulars: C. elegans worm area imaging, day 7; series mostly up to 41.8 µM. In short, it runs like this: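 GFP read-out by 488 nm laser cytometry at day 0, 3 and 7, gated on object perimeter, area and peak intensity, scored viability of PE254-GFP-FLuc worms exposed to compound in S medium with bacterial capsules at 21 °C.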

“And” between values parts separate entries of the source, which are not always exact repeats. Equal entries are not always repeated. Records with an inconclusive call do not appear. More than one record can exist for a structure, and the calls need not agree. The source made the active and inactive calls. Unless noted, calls come from the whole dose curve; as a rule, active = well fitted curve in the direction sought with a large enough effect; inconclusive = small, poorly fitted or top-dose-only effect, or another doubt; inactive = no such curve, though single readings can be large; an effect the other way counts as inactive or inconclusive.

Sequence of Rap guanine nucleotide exchange factor 3 (Homo sapiens) (O95398 whole entry, looked up): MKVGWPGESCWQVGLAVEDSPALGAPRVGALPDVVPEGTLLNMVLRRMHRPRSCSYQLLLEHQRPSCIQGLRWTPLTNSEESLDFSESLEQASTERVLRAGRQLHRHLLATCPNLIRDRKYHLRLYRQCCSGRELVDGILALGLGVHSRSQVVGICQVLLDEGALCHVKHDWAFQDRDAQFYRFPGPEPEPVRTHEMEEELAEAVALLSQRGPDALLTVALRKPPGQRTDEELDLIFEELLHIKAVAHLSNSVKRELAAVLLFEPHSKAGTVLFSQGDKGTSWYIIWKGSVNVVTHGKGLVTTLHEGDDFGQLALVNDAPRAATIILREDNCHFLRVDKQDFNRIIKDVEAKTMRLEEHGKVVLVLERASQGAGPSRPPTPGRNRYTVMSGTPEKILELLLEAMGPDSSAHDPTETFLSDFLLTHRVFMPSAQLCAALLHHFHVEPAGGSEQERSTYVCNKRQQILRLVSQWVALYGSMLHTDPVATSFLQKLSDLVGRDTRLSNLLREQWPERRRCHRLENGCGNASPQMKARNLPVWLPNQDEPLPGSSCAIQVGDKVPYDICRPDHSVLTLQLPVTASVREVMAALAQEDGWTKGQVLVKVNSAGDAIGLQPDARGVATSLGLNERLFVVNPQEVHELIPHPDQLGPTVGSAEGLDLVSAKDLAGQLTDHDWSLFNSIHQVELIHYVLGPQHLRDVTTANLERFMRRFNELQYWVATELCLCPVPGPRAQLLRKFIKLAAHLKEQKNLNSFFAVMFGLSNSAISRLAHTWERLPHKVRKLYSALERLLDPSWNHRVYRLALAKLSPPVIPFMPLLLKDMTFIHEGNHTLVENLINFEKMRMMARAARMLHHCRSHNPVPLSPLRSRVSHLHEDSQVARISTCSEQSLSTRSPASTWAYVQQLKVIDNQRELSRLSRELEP
Sequence of Phospholipid hydroperoxide glutathione peroxidase GPX4 (Homo sapiens) (P36969 whole entry, looked up): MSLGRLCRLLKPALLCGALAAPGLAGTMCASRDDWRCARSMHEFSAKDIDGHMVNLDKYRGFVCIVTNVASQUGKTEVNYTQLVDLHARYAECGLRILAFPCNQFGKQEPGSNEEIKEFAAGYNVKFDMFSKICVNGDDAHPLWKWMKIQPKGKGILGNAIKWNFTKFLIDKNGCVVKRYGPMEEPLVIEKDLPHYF
Sequence of Glutathione peroxidase 1 (Homo sapiens) (P07203 whole entry, looked up): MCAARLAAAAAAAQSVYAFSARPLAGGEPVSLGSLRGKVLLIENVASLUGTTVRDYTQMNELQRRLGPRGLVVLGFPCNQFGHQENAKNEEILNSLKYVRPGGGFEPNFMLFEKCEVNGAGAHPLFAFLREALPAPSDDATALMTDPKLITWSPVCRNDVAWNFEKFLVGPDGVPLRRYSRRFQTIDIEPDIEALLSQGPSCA

In the case of `CNC(=O)CN1CCC(Oc2cc3c(Nc4cccc(Cl)c4F)ncnc3cc2OC)CC1`, the activity in assay [1] was -36%; in assay [3], -23.1%; in assay [4], -49.9%. Also, the Potency in assay [2] was 42.9 µM (active); in assay [10], 0.0264 µM (active). Moreover, the Potency result in assay [5], in [6], in assay [7], in assay [8] and in assay [9] was “inactive” each time.
In the case of `O=C(O)c1ccc2c(c1)nc(Nc1cccc(Cl)c1)c1ccncc12`, the activity is -68.6% in assay [1], -53.1% in assay [3] and -66.6% in [4]. Further, the Potency in [2] is 27.1 µM (active). In addition, the Potency result in assay [5], in assay [6] and in assay [7] was “inactive” in each case.
For the compound `Nc1nccc(Oc2ccc(NC(=O)c3c[nH]cc(-c4ccc(F)cc4)c3=O)cc2F)c1Cl`, the values for the activity in assay [1], in [3] and in assay [4] were -3.16%, -55.9% and -3%, respectively. The activity change, negative = inhibition in assay [2] was -6.18%. Moreover, the Potency result in assay [6], in [8], in [9] and in assay [11] was “inactive” in each case.
Regarding `CCS(=O)(=O)c1cccc(-c2cc(C(=O)NC3CCN(C)CC3)c(C)c3[nH]c4ncc(C)cc4c23)c1`, the activity is -16.8% and -13.7% in assay [1]; -55.9% and -55.5% in assay [3]; -15.8% and -17.5% in [4]. In addition, the Potency in assay [2] was 18.8 µM (active); in assay [10], 2.35 µM (active). Moreover, the activity change, negative = inhibition in [2] was -3.37%. The Potency result in assay [5], in [6], in [7], in assay [8] and in [9] was “inactive” in each case.
As to `N#Cc1c(O)c2c(-c3ccc(-c4ccccc4O)cc3)csc2[nH]c1=O`, the results for the activity in assay [1], in assay [3] and in assay [4] were 1.41%, -31.1% and -7.68%, respectively. Moreover, the activity change, negative = inhibition in assay [2] is 0%. Further, in assay [5], the Potency is 12.8 µM (active) and inactive. In addition, the Potency entry in [6] and in [8] was “inactive” in each case.
Take `Cc1coc2c1C(=O)C(=O)c1c-2ccc2c1CCCC2(C)C`: the Potency is 53.6 µM (active) in [12]; 30.1 µM (active) in assay [15]; 24.1 µM (active) in assay [2]; 1.34 µM (active) in [8]; 9.47 µM (active) in assay [11]; 20.9 µM (active) in assay [10]. Moreover, the outcome in assay [13], in assay [14], in [16] and in assay [17] was “inactive” throughout. The figures for the activity in assay [1], in [3] and in assay [4] were -26.5%, -48.9% and -37.9%, respectively. Besides, the Potency entry in assay [18], in [5] and in assay [9] was “inactive” in each case.
In the case of `Nc1ccccc1NC(=O)c1ccc(CNC(=O)OCc2cccnc2)cc1`, the Potency entry in [18], in assay [5], in assay [6], in assay [7], in assay [8] and in assay [9] was “inactive” each time. Further, the Potency entry in [11] is “inactive”.
In the case of `Cc1cc(Nc2nc(N[C@@H](C)c3ccc(F)cc3)c(C#N)cc2F)n[nH]1`, the activity in assay [1] was -4.92%; in assay [3], -35.7%; in assay [4], -6.34%. In addition, the activity change, negative = inhibition in assay [2] was 0%. The Potency result in [19], in [5], in assay [6], in [7], in assay [8] and in assay [9] was “inactive” throughout. Further, the Potency entry in [11] was “inactive”.
`C=CCn1c(=O)c2cnc(Nc3ccc(N4CCN(C)CC4)cc3)nc2n1-c1cccc(C(C)(C)O)n1`: the figures for the activity in assay [1], in assay [3] and in assay [4] were -20.7%, -8.48% and -20.6%, respectively. Also, the activity change, negative = inhibition in assay [2] is -6.72%. The Potency result in assay [5], in [6], in assay [7], in assay [9] and in [11] was “inactive” each time.

The record behind these values is PubChem BioAssay (NCATS).
